# What was measured:
# Experiment in all cases: SPOT peptide array binding signal intensity (averaged, normalized) (arbitrary units (background-subtracted, floor 0; scale differs between SH3 domains)); higher = stronger binding of the SH3 domain to the peptide
# AgAbp1 = target: AgAbp1
# How it was run: (§1)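 E. coli BL21(DE3) was used to express GST-fused SH3 domains from four yeast species, which were then purified on glutathione Sepharose. These were incubated at 10 μg/ml in TBS-based blocking buffer overnight at 4°C on cellulose membranes carrying synthetic 15-mer peptides, in which cysteines were replaced by serines. Binding signal is the replicate average of normalized, background-subtracted spot intensity, in arbitrary units that differ between domains.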
# AgBbc1 = target: AgBbc1
# How it was run: as §1
# AgBem1-D1 = target: AgBem1-D1
# How it was run: as §1
# AgBzz1-D1 = target: AgBzz1-D1
# How it was run: as §1
# AgBzz1-D2 = target: AgBzz1-D2
# How it was run: as §1
# AgCyk3 = target: AgCyk3
# How it was run: as §1
# AgFus1 = target: AgFus1
# How it was run: as §1
# AgHof1 = target: AgHof1
# How it was run: as §1
# AgHse1 = target: AgHse1
# How it was run: as §1
# AgLsb1 = target: AgLsb1
# How it was run: as §1
# AgLsb4 = target: AgLsb4
# How it was run: as §1
# AgMyo5 = target: AgMyo5
# How it was run: as §1
# AgNbp2 = target: AgNbp2
# How it was run: as §1
# AgRvs167 = target: AgRvs167
# How it was run: as §1
# AgSho1 = target: AgSho1
# How it was run: as §1
# AgSla1-D1-D2 = target: AgSla1-D1-D2
# How it was run: as §1
# AgSla1-D3 = target: AgSla1-D3
# How it was run: as §1
# CaAbp1-D1 = target: CaAbp1-D1
# How it was run: as §1
# CaAbp1-D2 = target: CaAbp1-D2
# How it was run: as §1
# CaBbc1 = target: CaBbc1
# How it was run: as §1
# CaBem1-D1 = target: CaBem1-D1
# How it was run: as §1
# CaBzz1-D1 = target: CaBzz1-D1
# How it was run: as §1
# CaBzz1-D2 = target: CaBzz1-D2
# How it was run: as §1
# CaCyk3 = target: CaCyk3
# How it was run: as §1
# CaFus1 = target: CaFus1
# How it was run: as §1
# CaHof1 = target: CaHof1
# How it was run: as §1
# CaHse1 = target: CaHse1
# How it was run: as §1
# CaLsb1 = target: CaLsb1
# How it was run: as §1
# CaLsb4 = target: CaLsb4
# How it was run: as §1
# CaMyo5 = target: CaMyo5
# How it was run: as §1
# CaNbp2 = target: CaNbp2
# How it was run: as §1
# CaRvs167 = target: CaRvs167
# How it was run: as §1
# CaRvs167-3 = target: CaRvs167-3
# How it was run: as §1
# CaSho1 = target: CaSho1
# How it was run: as §1
# CaSla1-D1-D2 = target: CaSla1-D1-D2
# How it was run: as §1
# CaSla1-D3 = target: CaSla1-D3
# How it was run: as §1
# ScAbp1 = target: ScAbp1
# How it was run: as §1
binder,measurement,setting,value
HPRFVSPRIPSRIVK,SPOT peptide array binding signal intensity,AgAbp1,258
same,SPOT peptide array binding signal intensity,AgBbc1,502
same,SPOT peptide array binding signal intensity,AgBem1-D1,182
same,SPOT peptide array binding signal intensity,AgBzz1-D1,185
same,SPOT peptide array binding signal intensity,AgBzz1-D2,23.5
same,SPOT peptide array binding signal intensity,AgCyk3,1
same,SPOT peptide array binding signal intensity,AgFus1,239
same,SPOT peptide array binding signal intensity,AgHof1,116
same,SPOT peptide array binding signal intensity,AgHse1,176
same,SPOT peptide array binding signal intensity,AgLsb1,138
same,SPOT peptide array binding signal intensity,AgLsb4,28
same,SPOT peptide array binding signal intensity,AgMyo5,11
same,SPOT peptide array binding signal intensity,AgNbp2,390
same,SPOT peptide array binding signal intensity,AgRvs167,12.3
same,SPOT peptide array binding signal intensity,AgSho1,13
same,SPOT peptide array binding signal intensity,AgSla1-D1-D2,62.5
same,SPOT peptide array binding signal intensity,AgSla1-D3,32.5
same,SPOT peptide array binding signal intensity,CaAbp1-D1,322
same,SPOT peptide array binding signal intensity,CaAbp1-D2,83.5
same,SPOT peptide array binding signal intensity,CaBbc1,1520
same,SPOT peptide array binding signal intensity,CaBem1-D1,226
same,SPOT peptide array binding signal intensity,CaBzz1-D1,255
same,SPOT peptide array binding signal intensity,CaBzz1-D2,149
same,SPOT peptide array binding signal intensity,CaCyk3,17
same,SPOT peptide array binding signal intensity,CaFus1,373
same,SPOT peptide array binding signal intensity,CaHof1,2
same,SPOT peptide array binding signal intensity,CaHse1,25
same,SPOT peptide array binding signal intensity,CaLsb1,1
same,SPOT peptide array binding signal intensity,CaLsb4,933
same,SPOT peptide array binding signal intensity,CaMyo5,13.8
same,SPOT peptide array binding signal intensity,CaNbp2,428
same,SPOT peptide array binding signal intensity,CaRvs167,230
same,SPOT peptide array binding signal intensity,CaRvs167-3,5.75
same,SPOT peptide array binding signal intensity,CaSho1,170
same,SPOT peptide array binding signal intensity,CaSla1-D1-D2,736
same,SPOT peptide array binding signal intensity,CaSla1-D3,11.5
same,SPOT peptide array binding signal intensity,ScAbp1,238

# Reference: the supplement of paper PMC4466140
